{"source": "PubChem BioAssay AID2254", "about": "(The Scripps Research Institute Molecular Screening Center, 2010)", "note": "Values without a mark were called inactive. The rule behind the calls is not given here.", "data": [{"assay": "RBBP9 hydrolase inhibition, IC50 by ABPP – biochemical, gel-based ABPP, late-stage follow-up (AID 2254)", "details": "fluorophosphonate probe labeling of RBBP9", "units": {"IC50": "µM"}, "values": [{"smiles": "C/C(=N\\OC(=O)c1ccc(Cl)cc1)c1nccs1", "IC50": "> 100"}, {"smiles": "COc1ccc(C(=O)O/N=C(\\C)c2nccs2)cc1", "IC50": "> 100"}, {"smiles": "CC1=CC(=NOC(=O)/C=C/c2ccccc2)C=C(C)C1=O", "IC50": "> 100"}, {"smiles": "C/C(=N\\OC(=O)c1ccc(F)cc1)c1nccs1", "IC50": "> 100"}, {"smiles": "COc1ccc(C(=O)ON=C2C=C(C)C(=O)C(C)=C2)cc1", "IC50": "> 100"}, {"smiles": "C/C(=N\\OC(=O)C1CCCCC1)c1nccs1", "IC50": "> 100"}, {"smiles": "C/C(=N\\OC(=O)c1ccccc1)c1nccs1", "IC50": "> 100"}]}]}
